Data on six compounds can be found in PubChem BioAssay (NCATS).

The nature of the experiment: qHTS Assay for Lipid Storage Modulators (AID 1519). On activity change, negative = inhibition: on the % scale 0 is the no-effect control and ±100 the full control effect. To be noted: Drosophila S3 cells, BODIPY lipid droplet/cell ratio, laser cytometry, cells loaded with oleic acid. An excerpt: NIH Molecular Libraries Probe Production Centers Network [MLPCN]
NIH Chemical Genomics Center [NCGC]
Assay Submitter (PI): Beller, Mathias; Max-Planck-Institut fur Biophysikalische Chemie
NCGC Assay Overview: Storing lipids as a reservoir for energy or the anabolism of elementary metabolites is a common feature of probably all cells and is conserved from bacteria to humans. The universal cellular lipid storage organelle is the so-called lipid storage droplet (LD). Although ubiquitous, LDs share a simple structure composed of a hydrophobic core that harbors the storage lipids, which is shielded by a droplet-specific phospholipid monolayer to which proteins are attached. The current model of LD biogenesis involves an incorporation of the lipid core into the membrane leaflets of the endoplasmic reticulum (ER) followed by a subsequent budding-like maturation of a LD, which ultimately pinches off. Once released, LD volume can increase by localized lipogenesis or fusion of existing droplets. Storage lipids are re-mobilized enzymatically by lipase activity. Lipase regulation in the adipocyte is heavily studied and involves multiple components including catecholamine signaling, the LD-associated proteins Perilipin and comparative gene identification-58 (CGI-58) and at least two lipases named hormone sensitive lipase (HSL) and adipocyte triglyceride lipase (ATGL). LD regulation outside of the adipocyte is poorly understood and only few components are known. However, there is an urgent need to learn more about ectopic fat depots as mislocalized storage of lipids, for example in the liver or muscle, is an eminent health problem associated with insulin resistance or the metabolic syndrome. We developed a laser-scanning cytometer assay to enable 1,536-well screening and combined the results of the small molecules screen with an RNAi database based on lipid storage.
NCGC Assay Protocol Summary:
We dispensed 4 uL of cells at 1.25 x 10^6 cells/mL into LoBase Aurora COC 1,536-well plates (black walled, clear bottom) with a bottle-valve solenoid-based dispenser (Aurora) to obtain 5,000 cells/well. Triacsin C (Sigma-Aldrich T-4540), an inhibitor of long-chain fatty acyl CoA synthetase that blocks synthesis of triglycerides, was used as a positive control for lipid under-storage. A total of 23 nL of compound solution of different concentrations were transferred to the assay plates using a Kalypsys pin tool equipped with a 1,536-pin array containing 10-nL slotted pins (FP1S10, 0.457-mm diameter, 50.8 mm long; V&P Scientific). One microliter of oleic acid (400 uM) was added, and the plate was lidded with stainless steel rubber gasket lined lids containing pinholes. […] Fluorescence was detected by excitation of the fluorophores with a 488-nm laser on an Acumen Explorer (TTP Lab Tech). The total intensity in channel 1 (500-530 nm) reflected lipid droplet accumulation. […] The ratio of the total intensity in PMT channel 1 over total intensity of channel 3 was also calculated. Percent activity was computed relative to an internal control (100% inhibited lipid droplet deposition due to the presence of 20 uM Triacsin C), which was added to 32 wells/plate.
A general note: Quantitative high-throughput screening tests each substance at several concentrations.

[1] abbreviates: measured here: cell count channel max response.
Setting [2] is: measured here: lipid channel max response.

Records with an inconclusive call do not appear. Active and inactive are the calls of the source. The call rests on the fitted dose curve.

Take `Nc1ccc(S(=O)(=O)Nc2ncccn2)cc1`: the activity change, negative = inhibition (at 25.7 µM (top of the series)) was 0.373% (inactive). For the same compound, the max response is -6.66% under setting [1] and -7.25% under setting [2].
With `C[C@H]1C[C@@H]2[C@@H]([C@@H](O)C[C@@]3(C)[C@H]2CC[C@]3(O)C(=O)CO)[C@@]2(C)C=CC(=O)C=C12`, for the setting “at 25.7 µM (top of the series)”, the activity change, negative = inhibition was -1.2% (inactive). In addition, the max response was -15.5% under setting [1] and -14.8% under setting [2].
In the case of `Cc1coc2c1C(=O)C(=O)c1c-2ccc2c1CCCC2(C)C`, for the setting “at 57.5 µM (top of the series)”, the activity change, negative = inhibition was 6.48% (inactive). Moreover, the max response was determined as 16.1% under setting [1] and 23.2% under setting [2].
For `O=c1c2ccccc2nc2n1CCc1c-2[nH]c2ccccc12` the same measures were 1.95% (inactive), 45% and 50%.
For `CC[C@H](CO)Nc1nc(NCc2ccccc2)c2ncn(C(C)C)c2n1` the same measures were 2.75% (inactive), 73% and 78.1%.
As to `CC[C@@]1(O)C(=O)OCc2c1cc1n(c2=O)Cc2cc3cc(O)ccc3nc2-1`, for the setting “at 57.5 µM (top of the series)”, the activity change, negative = inhibition is -14.2% (inactive). Further, the max response is -6.87% under setting [1] and -17.5% under setting [2].
